In PubChem BioAssay (NCATS):
Several values for one entry are separate records, joined by “and”; a condition that tells them apart may be missing. Identical values can stand only once. Inconclusive results are not listed. Activity calls are given as the source filed them. Calls come from the whole dose curve; as a rule, active = well fitted cell-killing curve with a large enough effect; inconclusive = small, poorly fitted or top-dose-only effect; inactive = flat fitted curve, though single readings scatter.

experiment: Cellular viability qHTS for adrenocortical cancer (ACC) cell line SW-13 (AID 1963989); settings: SW-13 ACC cells viability, CellTiter-Glo, 48 h; activity (max response): stronger effect = lower value; note: nearly all actives have a fitted effect of over 65% in size;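 for activity (max response): cells grown in serum-free medium with ITS supplement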
Source text: PI: Naris Nilubol, MD Surgical Oncology Program, National Cancer Institute (NCI) National Institute of Health (NIH), Bethesda, Maryland Adrenocortical cancer (ACC) is a rare malignancy with poor survival outcomes and few treatment options. Currently, mitotane is the only FDA-approved therapy for ACC. Although adjuvant radiation therapy is rarely utilized, it has the potential to improve survival in select cases. Through a quantitative high-throughput drug screen (qHTS), we identified auranofin (AF), a thioredoxin reductase (TXNRD) inhibitor, as a promising candidate drug. This study aims to evaluate whether AF can enhance the efficacy of radiation therapy in the treatment of ACC. Two human ACC cell lines, SW-13 and NCI-H295R, were screened using the National Center for Advancing Translational Sciences (NCATS) Pharmaceutical Collection (NPC) and the Mechanism Interrogation PlatE (MIPE) library (~4,991 compounds). CellTiter-Glo (Cat # G7570, Promega, Madison, WI) was utilized to measure cell viability. Described herein are the results of the corresponding viability assay.
PROTOCOL TABLE (as described by Inglese J, Shamu CE and Guy RK. 2007) SEQUENCE No. (e.g., 1, 2, 3, etc.); […] (e.g., Cells, Incubation, Reagent, etc.); VALUE; DESCRIPTION. 1; Cells; 5 uL; white, solid-bottom, 1536-well tissue-culture treated plates. 2; Time; overnight culture at 37C with 5% CO2. 3; Compounds and control; 23 nL; Kalypsis pin tool (Wako USA) equipped with a 1536-well pin head to transfer to the assay plates. 4; Time; 48 hours; 37C with 5% CO2. 5; Reagent; 4 uL; CellTiter-Glo luminescent substrate mix. 6; Time; 20 min at room temperature. 7; Detection; Luminescence; ViewLux plate reader NOTES (numbers refer to Sequence numbers above) 1. SW13 cells were harvested from a T175 flask and resuspended in ITS-supplemented DMEM serum-free medium at a concentration of 300 000 cells/mL. Then 5 uL of resuspended cells were dispensed into each well of white, solid-bottom, 1536-well tissue-culture-treated plates using a multidrop combi dispenser. The plates were covered with stainless steel gasket lids. 2-3. The plates were cultured overnight at 37C with 5% CO2. Twenty-three nL of compounds (eight selected concentrations from the NPC / MIPE) or positive control (10 mM stock of bortezomib) in DMSO was transferred to each well of the assay plate using a pin tool (Kalypsys, San Diego, CA, USA). The final concentration of the compounds in the 5 uL assay volume ranged from 0.5 nM to 46 uM. 4-6. After 48 hours of incubation at 37C and 5% CO2, 4 uL of CellTilter-Glo luminescent substrate mix (Promega, Madison, WI, USA) was added to each well. Then the plates were incubated for 20 minutes at room temperature. 7. After incubation, luminescence was measured using a ViewLux plate reader (PerkinElmer, Waltham, MA, USA) with a clear filter was used to measure the number of metabolically competent cells. To determine compound activity in the qHTS assay, the titration-response data for each sample was plotted and modeled by a four-parameter logistic fit yielding IC50 and efficacy (maximal response) values. […] REFERENCES: Inglese J, Shamu CE and Guy RK, Reporting data from high throughput screening of small molecule libraries, Nature Chemical Biology, 2007, 3(8): 438-441. doi.org/10.1038/nchembio0807-438.
% is set by controls: 0 for no effect and ±100 for the full control effect.

| Structure (SMILES) | Potency | activity (max response) |
| --- | --- | --- |
| C#Cc1cccc(Nc2ncnc3cc(OCCOC)c(OCCOC)cc23)c1 | 4.11 µM (active) and 8.91 µM (active) | – |
| COc1cc(OC)c2c(=O)[nH]c(-c3cc(C)c(OCCO)c(C)c3)nc2c1 | – | -6.15% (inactive) |
| CCOC(=O)N1CCC(=C2c3ccc(Cl)cc3CCc3cccnc32)CC1 | 4.61 µM (active) | – |
| C/C=C1\[C@H]2C=C(C)C[C@]1(N)c1ccc(=O)[nH]c1C2 | – | 12.5% (inactive) |
| CCCCCCCCc1ccc(CCC(N)(CO)CO)cc1 | 17.8 µM (active) | – |
| CC(C)OC(=O)c1cc2c(OCC(O)CNC(C)(C)C)cccc2[nH]1 (stereo not given) | – | -10.4% (inactive) |
| COc1cc(C(C)C)c(Oc2cnc(NC(CO)CO)nc2N)cc1I | – | -4% (inactive) |
| CCC(C(=O)OCCN1CCOC(c2ccccc2)C1C)c1ccccc1 (stereo not given) | – | 3.6% (inactive) |
| CCN(CC)C(=O)Cc1csc(NS(=O)(=O)c2cccc(Cl)c2C)n1 | – | -19.2% (inactive) |
| CN[C@H](CC(C)C)C(=O)N[C@H]1C(=O)N[C@@H](CC(N)=O)C(=O)N[C@H]2C(=O)N[C@H]3C(=O)N[C@H](C(=O)N[C@H](C(=O)O)c4cc(O)cc(O)c4-c4cc3ccc4O)[C@H](O)c3ccc(c(Cl)c3)Oc3cc2cc(c3O[C@@H]2O[C@H](CO)[C@@H](O)[C@H](O)[C@H]2O[C@H]2C[C@](C)(N)[C@H](O)[C@H](C)O2)Oc2ccc(cc2Cl)[C@H]1O | – | -12.5% (inactive) |
| O=C(O)CSCC(=O)NC1CCSC1=O (stereo not given) | – | 1.69% (inactive) and -8.03% (inactive) |
| Cc1cc(OCCOCC[N+](C)(C)Cc2ccccc2)ccc1C(C)(C)CC(C)(C)C | 5.8 µM (active) | – |
| CC1COC2(CCN(c3nc(=O)c4cc(C(F)(F)F)cc([N+](=O)[O-])c4s3)CC2)O1 (stereo not given) | – | -6.91% (inactive) |
| c1cc(-c2cnn3cc(-c4ccc(OCCN5CCCCC5)cc4)cnc23)ccn1 | 11.2 µM (active) | – |
| COC(=O)CCc1ccc(OCC(O)CNC(C)C)cc1 (stereo not given) | – | -6.6% (inactive) |
| Cc1cccc(C)c1NC(=O)c1ccc(N)cc1 | – | 6.32% (inactive) |
| C[C@@H]1CN(CC(=O)Nc2ccc3c(c2)Cc2cccc(-c4cc(=O)cc(N5CCOCC5)o4)c2S3)C[C@H](C)O1 | 28.2 µM (active) | – |
| NNCCc1ccccc1 | – | -8.17% (inactive) |
| CC(C)C(=O)OCC(=O)[C@@]12O[C@H](C3CCCCC3)O[C@@H]1C[C@H]1[C@@H]3CCC4=CC(=O)C=C[C@]4(C)[C@H]3[C@@H](O)C[C@@]12C | – | -10.3% (inactive) |
| O=C(OOC(=O)c1ccccc1)c1ccccc1 | – | 0.27% (inactive) |

| Structure (SMILES) | Potency | activity (max response) |
| --- | --- | --- |
| C=Cc1c(C)c2cc3[nH]c(cc4nc(cc5nc(cc1[nH]2)C(C)=C5CCC(=O)O)C(CCC(=O)O)=C4C)c(C)c3C=C | – | -8.14% (inactive) |
| C[C@@H]1O[C@@H](O[C@@H]2\C=C/C=C\C=C/C=C\C[C@H](C)OC(=O)/C=C\[C@H]3O[C@@H]3C[C@H](O)C[C@]3(O)C[C@@H](O)[C@@H](C(=O)O)[C@H](C2)O3)[C@H](O)[C@H](N)[C@@H]1O | – | 8.59% (inactive) |
| Cc1c(F)cccc1NC(=O)Nc1ccc(Cl)c(S(=O)(=O)[C@H]2CCCNC2)c1O | – | -7.46% (inactive) |
| CC1(C)O[C@@H]2[C@@H](CO[C@@]3(COS(N)(=O)=O)OC(C)(C)O[C@@H]23)O1 | – | 9.55% (inactive) |
| COc1ccnc(CS(=O)c2nc3ccc(OC(F)F)cc3[nH]2)c1OC (stereo not given) | – | -15.5% (inactive) and -5.64% (inactive) |
| N=C1S/C(=C\c2ccc(-c3ccc4c(c3)C(=O)NC4=O)o2)C(=O)N1c1ccc(Br)cc1 | – | 2.9% (inactive) |
| COc1c2occc2cc2ccc(=O)oc12 | – | 8.25% (inactive) and 3.48% (inactive) |
| CCN(CC)C(C)CN1c2ccccc2Sc2ccccc21 (stereo not given) | – | 16.5% (inactive) |
| CCOC(=O)c1ccc(C#Cc2ccc3c(c2)C(C)(C)CCS3)nc1 | – | -8.69% (inactive) |
| NCc1ccc(OCCCc2sc(-c3ccc4c(c3)/C(=N/Nc3nc5ccccc5s3)CCC4)nc2C(=O)O)cc1 | – | -8.27% (inactive) |
| Nc1ccc(S(N)(=O)=O)cc1 | – | 16.5% (inactive) and -23.7% (inactive) |
| Nc1ccc(C(=O)Nc2cccc(-c3nc(N4CCOCC4)c4oc5ncccc5c4n3)c2)cn1 | – | -13.4% (inactive) |
| Nc1cc(-c2ccncc2)c[nH]c1=O | – | 2.68% (inactive) |
| CC(=O)c1cc2c(o1)C(=O)c1ccccc1C2=O | 3.16 µM (active) | – |
| CCCCC(=O)O[C@]1(C(=O)CO)[C@@H](C)C[C@H]2[C@@H]3CCC4=CC(=O)C=C[C@]4(C)[C@@]3(F)[C@@H](O)C[C@@]21C | – | -3.35% (inactive) and -9.39% (inactive) |
| COc1ccccc1Oc1c(NS(=O)(=O)c2ccc(C(C)(C)C)cc2)nc(-c2ncccn2)nc1OCCO | – | -3.16% (inactive) |
| CN1C[C@H]2c3ccccc3Oc3ccc(Cl)cc3[C@@H]2C1 | – | -18.3% (inactive) |
| OC[C@@H](O)[C@H](O)[C@H](O)[C@@H](O)CO | – | 1.26% (inactive) and 9.11% (inactive) |
| COC1=C(OC)C(=O)C(C/C=C(\C)CC/C=C(\C)CC/C=C(\C)CC/C=C(/C)CC/C=C(\C)CC/C=C(\C)CC/C=C(\C)CC/C=C(\C)CC/C=C(\C)CCC=C(C)C)=C(C)C1=O | – | 3.03% (inactive) |
| NC(CSCC(=O)O)C(=O)O (stereo not given) | – | -12% (inactive) |
